Assay outcomes as filed in PubChem BioAssay.
ClpP mod: qHTS Assay for Activators of ClpP | ATP-dependent Clp protease proteolytic subunit (Bacillus subtilis (strain 168)), P80244 | purified B. subtilis ClpP, FRET peptide cleavage, 20 min | actives 1.9% (n = 340,000) | Potency, µM (doses to about 57.5 µM), for the others: top-dose activity change, negative = active; active means well fitted falling curve with a large enough effect; inconclusive means small, poorly fitted or top-dose-only effect; inactive means no such curve, though single readings can be large or run the other way; further: potency means the concentration at half of the fitted maximal effect; the source files actives as falling curves though it sought activators and does not explain the sign; nearly all actives have a fitted effect of over 65% in size
Target sequence (P80244 whole entry, looked up): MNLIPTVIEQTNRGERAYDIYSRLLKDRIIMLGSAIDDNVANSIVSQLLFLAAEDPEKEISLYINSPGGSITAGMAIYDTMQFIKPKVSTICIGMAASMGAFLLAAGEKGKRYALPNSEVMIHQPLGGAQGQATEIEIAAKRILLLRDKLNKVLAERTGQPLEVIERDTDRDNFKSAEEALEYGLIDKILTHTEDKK
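FRET quenching reversal measured ClpP activation: 10 microg/mL B. subtilis ClpP at pH 8 with the FRET-FV decapeptide, read at 430 nm after 320 nm excitation. The 20-min minus 0-min signal was scaled between DMSO/no-enzyme wells and ADEP (5.8 microM final).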
HEK293 tox: cytotoxicity in counter-screen for GLP-1R inverse agonists; actives 0.13% (n = 410,000); AID 624418; HEK293 cAMP-luciferase reporter cells, luminescence, 24 h; Potency, µM (series often up to 38.3 µM), without a hit: at the highest dose activity change, negative = inhibition, most hits filed as inhibitors;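 further: loss of luciferase light is scored as toxicity; potency means the concentration at half of the fitted maximal effect; on the % scale 0 is the no-effect control and ±100 the full control effect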
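Step one: seed cells (200 cells/uL, DMEM with 10% Nu serum, 1% pen-strep). Step two: 12-hour incubation at 37 deg C. Step three: pin 23 nL compound, incubate 24 hr. Step four: add luciferase reagent, read luminescence 12 min later.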
GLP-1R agonist: GLP-1 receptor (human) agonism. Potency, µM (titrated, usually from 45.6 µM), for the others: at the top dose activation, most hits filed as activators. HEK293 GLP-1R CRE-luciferase, luminescence, 4-6 h; cells express a hypersensitive GLP-1R form. actives 0.007% (n = 380,000). P43220; further: potency means the concentration at half of the fitted maximal effect; % of control where 0% means no effect
GLP-1R inv ag: inverse agonists of human GLP-1 receptor. P43220. actives 1.6% (n = 410,000). Potency, µM (doses to about 38.3 µM), for inactives: at the highest dose activity change, negative = inhibition, hits mostly inhibitors. HEK293 GLP-1R CRE-luciferase, luminescence, 24 h; GLP-1R form is constitutively active; further: potency means the concentration at half of the fitted maximal effect; on the % scale 0 is the no-effect control and ±100 the full control effect; nearly all actives have a fitted effect of over 55% in size
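Cells are plated, allowed 12 hours at 37 deg C, then treated with compounds for 24 hr before luciferase detection reagent is added and luminescence is read after 12 min at room temperature. The HEK293 line carries constitutively active GLP-1R with a cAMP-responsive reporter.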
DRD3 antagonist: blocks the human D3 dopamine receptor. AID 652054. max response, negative = inhibition, %. D3R cells, DiscoveRx beta-arrestin luminescence, antagonist mode; hits give low values. P35462. actives 2.5% (n = 360,000); in the data active means max response below about -50%; inconclusive means no clear call, values can overlap the other calls; further: on the % scale 0 is the no-effect control and ±100 the full control effect
Target sequence (P35462 whole entry, looked up): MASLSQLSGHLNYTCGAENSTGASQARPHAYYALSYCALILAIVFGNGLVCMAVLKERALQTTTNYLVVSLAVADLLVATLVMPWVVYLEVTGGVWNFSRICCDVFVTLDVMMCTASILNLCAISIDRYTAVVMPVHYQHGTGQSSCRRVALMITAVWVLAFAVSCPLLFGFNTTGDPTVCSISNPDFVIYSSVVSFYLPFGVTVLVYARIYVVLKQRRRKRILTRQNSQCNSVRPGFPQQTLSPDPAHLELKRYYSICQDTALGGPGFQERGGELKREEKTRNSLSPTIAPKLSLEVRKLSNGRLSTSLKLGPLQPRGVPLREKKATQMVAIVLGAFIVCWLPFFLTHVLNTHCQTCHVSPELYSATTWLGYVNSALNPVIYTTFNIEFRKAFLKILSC
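Cells expressing the human receptor were seeded at 1500 cells/well, incubated overnight at 37 degrees C in 5% CO2, then exposed to library compounds with dopamine controls for 90 minutes at 37 degrees C before luminescent detection.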
D3 ag: D3 dopamine receptor (human) agonism. P35462. max activation, %. actives 0.58% (n = 410,000). D3R DiscoveRx beta-arrestin cells, luminescence, 90 min; in the data active means max activation above about 30%; further: 0% is about no effect
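Agonist-mode cell screen: cells plated at 1500/well and incubated overnight at 37 °C, then exposed to library compounds for 90 min at 37 °C. Detection reagent was added for 30–60 min at room temperature, and luminescence was read.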
* hit, by the source's call; ? = inconclusive; nt = no result given; [ ] = remark or other dose. Compounds with a hit are over-represented: about 5.7% of the library has one in this group of screens. Unless noted, the call rests on the fitted dose curve; in most records, active means well fitted curve in the direction sought with a large enough effect; inconclusive means small, poorly fitted or top-dose-only effect, or another doubt; inactive means no such curve, though single readings can be large; an effect the other way counts as inactive or inconclusive.

SMILES	ClpP mod	HEK293 tox	GLP-1R agonist	GLP-1R inv ag	DRD3 antagonist	D3 ag
COc1ccc(C)cc1NS(=O)(=O)c1ccc(NC(=O)CN(c2cc([N+](=O)[O-])ccc2C)S(C)(=O)=O)cc1	-2.3%	-9.2%	-10.6%	1.78µM*	0.0	0.0
CCN1CCN(c2cc(-c3ccc(F)cc3)c3c(n2)CCCCCC3)CC1	nt	nt	2.0%	nt	nt	-22.0
CCOc1ccccc1NC(=O)CSc1nnnn1Cc1ccccc1	1.1%	2.7%	-1.0%	0.0%	-58.8*	5.4
Cc1ccc(N(CC(=O)Nc2ccc(F)cc2F)S(=O)(=O)c2cccs2)cc1	-3.5%	13.2%	-4.1%	?	nt	-6.5
CCOCCCNC(=O)c1cnc2sc(N3CCCCC3)nn2c1=O	3.9%	-5.5%	nt	4.4%	nt	6.9
CCC1CCCCN1S(=O)(=O)c1ccc(NC(=O)c2ccncc2)cc1 (centres undefined)	0.6%	-1.8%	-1.4%	-27.9%	4.9	26.1
Cc1cc(C)nc(-n2nc(C)c(Br)c2Nc2ccc(Br)cc2)n1	-0.8%	5.62µM*	1.4%	?	14.3	-0.1
COC(=O)c1cccc(NC(=O)N(C)CCc2c(C)nn(C)c2C)c1	-0.7%	-3.1%	nt	3.4%	nt	2.1
CCn1c(-c2ccccc2)c[nH]c1=S	?	-24.1%	1.1%	-14.8%	-8.1	3.3
COC(=O)c1ccccc1COc1cccn2c(N(C)CC3CC3)c(C)nc12	-2.6%	-23.5%	0.2%	?	-5.0	-9.1
O=C(NCCN1CCN(c2cccc(Cl)c2)CC1)c1ccc(CSc2nc3ccncc3[nH]2)cc1	nt	-14.1%	17.5%	?	-21.1	49.0*
Cc1cccc(OCCNc2cc(N3CCOCC3)ccc2[N+](=O)[O-])c1	0.7%	-21.6%	?	-9.0%	22.6	8.2
CCCCN(C(=O)C1CC(=O)N(c2ccc3c(c2)OCCO3)C1)c1c(N)n(CCCC)c(=O)[nH]c1=O (centres undefined)	-2.4%	1.6%	0.8%	5.9%	4.9	-4.6
CCCN(Cc1cc2cc(C)ccc2[nH]c1=O)C(=O)c1cccc(Cl)c1	-1.9%	-18.6%	nt	1.3%	nt	10.5
Nc1ccc(Cn2ccc3c4c(N)nc(N)nc4ccc32)cc1	-28.4%	7.94µM*	13.3%	?	-13.6	5.0
Cc1cc(=O)n2[nH]c(-c3ccco3)nc2n1	-17.0%	-10.9%	-2.3%	-4.4%	-24.1	-12.2
C/C(=N\NC(=O)c1c(Cl)c(C)nn1C)c1ccc(NC(=O)COc2ccc(Cl)cc2C)cc1	25.1µM*	-18.8%	-1.3%	-10.8%	56.6	1.5
CC(C)NC(=O)N1Cc2cc(C(=O)NC3CCCCC3)nc(-c3cccc(-c4cccnc4)c3)c2[C@@H]1CCO	-1.1%	5.1%	11.2%	-19.5%	-4.5	28.8
O=C(NCc1cccnc1)c1ccc2sc([C@@H]3O[C@H](CO)[C@H](O)[C@H](O)[C@H]3O)nc2c1	-9.7%	-5.8%	-8.3%	9.9%	-55.1*	-5.3
CC(NC(=O)C1CCN(CCOc2ccc(Cl)cc2)CC1)c1cccc2ccccc12 (centres undefined)	-8.6%	3.5%	-5.9%	?	-52.6*	-17.0
Cc1ccccc1NC(=O)COC(=O)c1ccc(S(C)(=O)=O)c([N+](=O)[O-])c1	-4.5%	?	-5.1%	?	-98.1*	-13.7
CC(=O)N1[C@H](C)C=C[C@]1(Cc1ccccc1)C(=O)O	-0.5%	1.2%	-5.5%	4.1%	8.1	30.6*
Cc1ccc2nc(C)c(C(=O)N/N=C/c3ccco3)cc2c1	0.3%	-1.0%	0.8%	0.4%	-8.5	1.4
CCCCc1cn([C@@H](CCCCNC(=O)OC(C)(C)C)C(=O)N2CCN(C(=O)OC(C)(C)C)CC2)nn1	-1.6%	16.1%	2.1%	-28.6%	4.5	2.1
O=C(O)c1cc(N2C(=O)C3C4C=CC(C4)C3C2=O)ccc1NCc1cccnc1 (centres undefined)	35.5µM*	7.8%	-7.3%	-5.9%	8.2	1.2
SMILES	ClpP mod	HEK293 tox	GLP-1R agonist	GLP-1R inv ag	DRD3 antagonist	D3 ag
COc1ccc(C(=O)c2ccc(Br)cc2)c2ccccc12	-2.2%	-8.0%	0.4%	?	3.6	-5.4
CC1Cc2ccccc2N1CC(=O)Nc1ccc2c(c1)OCCCO2 (centres undefined)	-0.5%	-2.3%	13.6%	?	-1.5	67.4*
CCN1CCN(CCCNC(=O)c2cc3sccc3n2CC)CC1	-7.3%	-0.8%	1.0%	17.5%	-6.6	-18.1
Cc1cccc(NC(=O)Cn2nnc(C(=O)NCc3cccs3)c2N)c1	1.5%	-9.1%	-0.7%	-27.5%	nt	6.9
COc1ccc(F)cc1C(=O)C1CCCN(Cc2cn(C)c3ccccc23)C1 (centres undefined)	nt	?	6.2%	3.55µM*	-91.7*	-8.3
COc1ccc(CONS(=O)(=O)c2ccc(NC(C)=O)cc2)cc1Cl	-0.2%	-11.7%	0.9%	4.5%	-106.0*	9.7
CC(=O)Nc1ccc(Sc2ccc([N+](=O)[O-])o2)cc1	nt	?	-6.2%	?	-74.1*	-26.3
O=C1C=CC2(O[C@H](c3ccccc3)[C@@H](c3ccccc3)O2)[C@H](Sc2ccccc2O)C1	-1.0%	4.47µM*	-5.4%	?	-118.0*	-14.9
Clc1ccc(CN2CCC(c3nc4ccc(Cl)cc4[nH]3)CC2)cc1	1.2%	?	-39.2%	7.94µM*	-73.8*	-8.0
COc1cccc(-c2cc(C(=O)NCc3ccco3)no2)c1	1.5%	-3.8%	-9.8%	8.8%	-11.1	-7.3
Cc1ccccc1NC(=S)NCCSc1ccc(Cl)cc1	nt	?	13.7%	?	-12.2	-9.9
COc1ccc(CNC(=O)[C@]2(C)CCC[C@@]3(C)C4CC[C@@]5(C)C[C@]4(CCC32)CC5=O)cc1 (some centres undefined)	-1.4%	-12.4%	-1.6%	10µM*	39.0	6.7
N#CCCn1cc(/C=N/O)c(-c2ccc(-c3ccccc3)cc2)n1	-6.8%	-1.9%	-1.8%	?	1.6	-4.0
CCc1ccc(OC2(C)CCN(Cc3ccc(SC)cc3)C2)cc1 (centres undefined)	2.9%	-1.5%	3.1%	-5.8%	-59.8*	-23.5
S=C(NCCc1ccc(Cl)cc1)Nc1ccc(Cl)cc1Cl	-1.0%	?	-3.9%	10µM*	9.1	-7.8
C[N+]1(CC(=O)c2ccc(Cl)c(Cl)c2)CCOCC1	-0.5%	nt	nt	nt	nt	nt
CCOC(=O)c1c(-c2ccc(C)o2)csc1NC(=S)NC(=O)N(C)C	-0.9%	?	-13.9%	-14.2%	-55.0*	1.5
C=CCc1c(C)nc(C)nc1N/N=C/c1ccc([N+](=O)[O-])cc1	3.8%	?	-4.4%	-2.8%	?	-1.0
